Each structure is given as a SMILES string. Inconclusive results are not listed. Unmarked numbers belong to inactive results. Active and inactive are the calls of the source. Unless noted, calls follow the shape of the full dose curve.

Test [1] concerns the target Bile acid receptor (Homo sapiens) (UniProt Q96RI1). The experiment in a line: qHTS assay for small molecule antagonists of farnesoid X receptor signaling (AID 588526). Also: % is scaled to controls: 0 for no effect and ±100 for the full control effect. The gist of the method: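 Beta-lactamase reporter antagonist mode: HEK293T FXR-UAS-bla cells, titrated compound, CDCA stimulation, 16 h 37 C, CCF4 dye 2 h RT. Data normalized to CDCA 50 uM and DMSO; Hill-fit IC50.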
(In general: Quantitative high-throughput screening tests each substance at several concentrations.)

The target in test [2] is Peroxisome proliferator-activated receptor delta (Homo sapiens) (UniProt Q03181). The experiment in a line: qHTS assay for small molecule antagonists of peroxisome proliferator-activated receptor delta signaling (AID 588535; active = well fitted inhibition curve with a large enough effect in the signal ratio, with a control signal flat, not every such curve was filed as active; the % refers to the signal ratio). The procedure, abridged:
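HEK293T PPAR-delta-UAS-bla cells, 4000/well, 2% charcoal/dextran FBS; 5 h 37 C; cpd titration; 18 h 37 C; CCF4 2 h RT; FI 460/530 nm; Hill fit → IC50, efficacy.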

The target in test [3] is Retinoic acid receptor RXR-alpha (Homo sapiens) (UniProt P19793). The experiment in a line: qHTS assay for small molecule agonists of retinoid X receptor alpha signaling (AID 588544).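 Also: 0% = DMSO basal wells and 100% = reference agonist.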
Test [4] has as its target Thyroid hormone receptor beta (Homo sapiens) (UniProt P10828). The experiment in a line: qHTS assay for small molecule antagonists of thyroid hormone receptor beta signaling (AID 588547; active = well fitted inhibition curve with a large enough effect in the signal ratio, with a control signal flat, not every such curve was filed as active; the % refers to the signal ratio;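 also: cells stimulated with 0.4 nM T3 agonist during compound exposure; series mostly up to about 77 µM; % is scaled to controls: 0 for no effect and ±100 for the full control effect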). The conditions noted are these: TR-UAS-bla HEK293, beta-lactamase ratio, antagonist mode, 18 h. The procedure, abridged:
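Inhibition of T3-driven (0.4nM final) beta-lactamase reporter activity was measured over 0.59 nM to 92 uM compound after 18 h at 37 C. The cells were GripTite HEK293 TR-UAS-bla in charcoal/dextran-stripped serum, with CCF4 ratio read-out and IC50 from Hill fits.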

The nature of test [5]: qHTS assay for small molecule agonists of the antioxidant response element (ARE) signaling pathway (AID 651741; active = well fitted activation curve with a large enough effect in the signal ratio; the % refers to the signal ratio; also: potency is read from the fitted curve at half-maximal effect; as to activation: % of control where 0% means no effect). The gist of the method: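 Quantitative HTS in HepG2 cells stably expressing an ARE-beta-lactamase reporter; 16 h compound exposure at 37 C, followed by 2 h room-temperature incubation with LiveBLAzer B/G FRET substrate and fluorescence measurement.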
Test [6] concerns the target Androgen receptor (Homo sapiens) (UniProt P10275). The test is described as follows: qHTS assay for small molecule agonists of androgen receptor signaling (AID 588515; active = well fitted curve in the direction sought with a large enough effect in the signal ratio, with a control signal flat; the % refers to the signal ratio; also: % is scaled to controls: 0 for no effect and ±100 for the full control effect). The conditions noted are these: AR-UAS-bla HEK293, beta-lactamase ratio, agonist 16 h; activation: stronger effect = higher value. The procedure, abridged: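 EC50 and efficacy came from Hill fits of titrations (up to 92 uM) normalized to 30 nM R1881 as 100% and DMSO as 0%. Compound exposure was 16 h at 37 C on AR-UAS-bla HEK293 cells, with a 405/460/530 nm CCF4 fluorescence read.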

For test [7] the target is unchanged. The test is described as follows: qHTS assay for small molecule antagonists of androgen receptor signaling (AID 588516; active = well fitted curve in the direction sought with a large enough effect in the signal ratio, with a control signal flat, not every such curve was filed as active; the % refers to the signal ratio; also: % is scaled to controls: 0 for no effect and ±100 for the full control effect). The gist of the method:
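AR-UAS-bla GripTite HEK 293 cells (2000/well) treated with compound titrations plus 10 nM R1881 for 16 h at 37C. Beta-lactamase read by CCF4 FRET (460/530 nm); IC50 from Hill fits, normalized to R1881 and DMSO control wells.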

In test [8] the target is Vitamin D3 receptor (Homo sapiens) (UniProt P11473). The experiment in a line: qHTS assay for small molecule antagonists of vitamin D receptor signaling (AID 588541). The gist of the method:
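Antagonist-mode beta-lactamase reporter assay: HEK293T VDR-UAS-bla cells were exposed to titrated compound alongside 1-alpha,25-dihydroxyvitamin D3 at 3 nM final for 16 h. Values were normalized to the 50 nM agonist control and DMSO basal, with IC50 and efficacy from Hill equation fits.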

Thyroid hormone receptor beta (Homo sapiens), sequence (P10828 whole entry, looked up): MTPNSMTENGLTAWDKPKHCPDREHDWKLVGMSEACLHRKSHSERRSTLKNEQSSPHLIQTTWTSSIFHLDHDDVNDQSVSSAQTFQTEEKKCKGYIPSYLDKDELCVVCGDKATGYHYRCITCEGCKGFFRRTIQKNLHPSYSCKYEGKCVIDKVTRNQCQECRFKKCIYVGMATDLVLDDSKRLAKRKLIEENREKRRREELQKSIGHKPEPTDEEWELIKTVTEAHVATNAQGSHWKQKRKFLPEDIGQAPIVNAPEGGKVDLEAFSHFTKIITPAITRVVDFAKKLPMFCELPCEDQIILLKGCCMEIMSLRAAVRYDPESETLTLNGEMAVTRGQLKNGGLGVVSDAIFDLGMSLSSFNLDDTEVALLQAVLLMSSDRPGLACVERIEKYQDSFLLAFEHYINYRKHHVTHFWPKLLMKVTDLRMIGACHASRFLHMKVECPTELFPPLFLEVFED
Peroxisome proliferator-activated receptor delta (Homo sapiens), sequence (Q03181 whole entry, looked up): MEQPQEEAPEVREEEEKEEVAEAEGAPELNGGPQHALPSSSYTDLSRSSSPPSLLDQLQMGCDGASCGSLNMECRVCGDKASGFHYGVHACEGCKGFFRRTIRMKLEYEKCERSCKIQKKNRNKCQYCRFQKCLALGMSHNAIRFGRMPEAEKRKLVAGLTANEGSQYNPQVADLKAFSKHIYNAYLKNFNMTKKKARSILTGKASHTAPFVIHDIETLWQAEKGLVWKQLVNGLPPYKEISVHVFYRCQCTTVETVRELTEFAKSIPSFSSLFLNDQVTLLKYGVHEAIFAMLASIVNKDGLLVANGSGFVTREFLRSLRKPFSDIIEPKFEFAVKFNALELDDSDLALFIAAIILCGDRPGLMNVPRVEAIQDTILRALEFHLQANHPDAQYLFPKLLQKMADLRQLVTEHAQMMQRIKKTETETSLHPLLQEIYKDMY
Bile acid receptor (Homo sapiens), sequence (Q96RI1 whole entry, looked up): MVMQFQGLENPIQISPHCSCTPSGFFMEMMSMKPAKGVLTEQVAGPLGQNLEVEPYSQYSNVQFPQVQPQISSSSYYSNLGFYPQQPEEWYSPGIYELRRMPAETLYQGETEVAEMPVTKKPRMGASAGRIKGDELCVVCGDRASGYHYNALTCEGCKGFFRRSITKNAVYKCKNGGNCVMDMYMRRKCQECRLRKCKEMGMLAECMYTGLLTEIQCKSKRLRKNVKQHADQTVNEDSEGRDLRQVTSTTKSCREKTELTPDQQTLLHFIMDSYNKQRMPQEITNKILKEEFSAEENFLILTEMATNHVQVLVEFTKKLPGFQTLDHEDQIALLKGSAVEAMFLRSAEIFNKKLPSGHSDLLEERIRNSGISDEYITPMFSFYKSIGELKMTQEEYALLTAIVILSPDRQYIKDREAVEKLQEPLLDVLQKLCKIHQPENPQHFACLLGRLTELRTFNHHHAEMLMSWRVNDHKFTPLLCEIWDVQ
Vitamin D3 receptor (Homo sapiens), sequence (P11473 whole entry, looked up): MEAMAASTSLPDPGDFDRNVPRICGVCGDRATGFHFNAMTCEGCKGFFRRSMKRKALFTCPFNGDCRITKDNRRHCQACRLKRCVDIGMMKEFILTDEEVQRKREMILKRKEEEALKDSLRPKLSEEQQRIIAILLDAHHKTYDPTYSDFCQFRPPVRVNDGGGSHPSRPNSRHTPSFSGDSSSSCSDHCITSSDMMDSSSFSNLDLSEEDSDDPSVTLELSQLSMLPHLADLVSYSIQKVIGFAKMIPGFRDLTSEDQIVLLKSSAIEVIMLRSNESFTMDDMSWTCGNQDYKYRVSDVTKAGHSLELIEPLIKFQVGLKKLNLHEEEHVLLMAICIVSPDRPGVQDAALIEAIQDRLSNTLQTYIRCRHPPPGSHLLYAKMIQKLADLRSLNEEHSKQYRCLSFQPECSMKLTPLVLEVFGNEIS
Androgen receptor (Homo sapiens), sequence (P10275 whole entry, looked up): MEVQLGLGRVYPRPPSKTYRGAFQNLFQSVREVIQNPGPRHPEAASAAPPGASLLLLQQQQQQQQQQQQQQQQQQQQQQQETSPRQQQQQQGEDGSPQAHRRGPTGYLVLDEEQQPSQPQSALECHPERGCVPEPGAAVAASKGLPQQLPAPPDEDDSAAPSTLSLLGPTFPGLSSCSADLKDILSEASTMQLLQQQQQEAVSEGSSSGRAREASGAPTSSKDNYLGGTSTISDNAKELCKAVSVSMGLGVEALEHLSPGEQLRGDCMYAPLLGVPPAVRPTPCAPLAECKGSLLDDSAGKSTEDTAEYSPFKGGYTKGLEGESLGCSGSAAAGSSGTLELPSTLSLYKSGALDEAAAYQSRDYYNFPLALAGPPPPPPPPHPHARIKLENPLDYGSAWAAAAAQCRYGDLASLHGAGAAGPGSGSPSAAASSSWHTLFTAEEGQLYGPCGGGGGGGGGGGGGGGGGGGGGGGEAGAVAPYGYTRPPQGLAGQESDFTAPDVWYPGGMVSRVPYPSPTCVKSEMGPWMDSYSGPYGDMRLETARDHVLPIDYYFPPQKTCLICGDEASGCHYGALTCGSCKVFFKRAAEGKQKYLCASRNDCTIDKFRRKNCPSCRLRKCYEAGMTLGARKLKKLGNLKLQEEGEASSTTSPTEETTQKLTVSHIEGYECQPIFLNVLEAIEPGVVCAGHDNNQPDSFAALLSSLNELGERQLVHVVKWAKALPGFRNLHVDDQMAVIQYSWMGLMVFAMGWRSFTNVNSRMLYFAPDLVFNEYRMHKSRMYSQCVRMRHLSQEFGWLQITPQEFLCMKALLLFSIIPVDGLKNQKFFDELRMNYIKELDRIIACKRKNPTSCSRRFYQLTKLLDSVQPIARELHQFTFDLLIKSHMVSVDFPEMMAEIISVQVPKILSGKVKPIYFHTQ
Retinoic acid receptor RXR-alpha (Homo sapiens), sequence (P19793 whole entry, looked up): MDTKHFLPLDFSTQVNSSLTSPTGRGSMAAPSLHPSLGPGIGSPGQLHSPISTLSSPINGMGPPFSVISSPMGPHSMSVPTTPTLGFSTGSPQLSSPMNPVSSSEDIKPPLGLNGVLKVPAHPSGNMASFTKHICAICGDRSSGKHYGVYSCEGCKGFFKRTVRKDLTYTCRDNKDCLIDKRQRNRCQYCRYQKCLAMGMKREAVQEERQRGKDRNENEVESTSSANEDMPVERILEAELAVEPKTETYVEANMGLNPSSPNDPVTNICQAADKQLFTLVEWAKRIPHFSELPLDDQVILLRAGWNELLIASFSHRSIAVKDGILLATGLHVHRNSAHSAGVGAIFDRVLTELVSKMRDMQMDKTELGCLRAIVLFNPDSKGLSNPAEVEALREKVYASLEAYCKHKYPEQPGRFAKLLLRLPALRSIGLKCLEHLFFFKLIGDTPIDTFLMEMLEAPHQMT

In the case of `CCCCCCOCCOCCO`, the Potency result in test [1], in test [2] and in test [3] was “inactive” in each case.

Regarding `Cc1ccc(N)c(S(=O)(=O)O)c1`, the Potency entry in test [1], in test [2] and in test [3] was “inactive” in each case. Besides, in test [4], the activity change % (negative = inhibition) is -15.2%. Moreover, the Potency in test [5] was 61.1 µM (active).

As to `CC(C)=CCC/C(C)=C\CO`, the activation in test [6] is -0.0899%. The result in test [7] was inactive. The Potency result in test [8], in test [3] and in test [5] was “inactive” in each case. Moreover, the activity change % (negative = inhibition) in test [4] was -2.03%.

Take `O=C1NC(=O)C(Cc2ccc(OCCN3COc4ccccc4C3=O)cc2)S1` (stereo not drawn): the activation in test [6] was -3.44%. In test [1], the Potency result is “inactive”. In addition, the Potency in test [5] is 48.6 µM (active).

Regarding `O=C(O)C1(C(=O)Nc2ccc(Cl)cc2Cl)CC1`, the compound was classed as inactive in test [7]. For the same compound, in test [8], the Potency result was “inactive”.

With `C=C(C)C(=O)OCC(CC)(COC(=O)C(=C)C)COC(=O)C(=C)C`, the Potency entry in test [1], in test [2], in test [3] and in test [5] was “inactive” each time.

Take `COC(=O)CSc1cc(N=c2sc(=O)n3n2CCCC3)c(F)cc1Cl`: the activation in test [6] is -5.93%. In test [1], the Potency result is “inactive”.

Take `CCOc1ccc(NC(=O)OC(C)C)cc1OCC`: the Potency result in test [1], in test [8] and in test [5] was “inactive” in each case. Besides, the activity change % (negative = inhibition) in test [4] was -11%.

`CCCCC(CC)COC(=O)c1ccc(C(=O)OCC(CC)CCCC)cc1` (stereo not drawn): the call in test [7] was inactive. The Potency entry in test [1], in test [2], in test [3] and in test [5] was “inactive” each time.

Take `CCCCCCCCCCCCCC(=O)OC`: the activation in test [6] is 9.07%. Also, the compound was called inactive in test [7]. Also, the Potency entry in test [2], in test [8] and in test [3] was “inactive” throughout. Besides, the activity change % (negative = inhibition) in test [4] is 3.36%.

With `CO[Si](CCCNCCN)(OC)OC`, in test [6], the activation was 4.85%. In test [7], the result was inactive. For the same compound, the Potency entry in test [2] and in test [3] was “inactive” in each case. Further, the activity change % (negative = inhibition) in test [4] is 7.69%.

Turning to `OCc1cccc(Oc2ccccc2)c1`, in test [6], the activation was 3.06%. The call in test [7] was inactive. In addition, the Potency entry in test [1], in test [2], in test [3] and in test [5] was “inactive” throughout. Also, in test [4], the activity change % (negative = inhibition) was 9.19%.

For the compound `CC1(C)[C@@H]([C@@H](Br)C(Br)(Br)Br)[C@H]1C(=O)O[C@H](C#N)c1cccc(Oc2ccccc2)c1`, the activation in test [6] is -17.3%. Further, in test [4], the activity change % (negative = inhibition) is -17.9%. Moreover, the Potency in test [5] was 21.7 µM (active).

As to `O=C(O)CCCCCCC(=O)O`, the Potency result in test [1], in test [8] and in test [3] was “inactive” in each case.

With `COCCOCCOCCOC`, the Potency result in test [1], in test [8] and in test [3] was “inactive” each time.

In the case of `Nc1cc(Cl)c(O)c(Cl)c1`, the activation in test [6] is -4.43%. Also, the Potency in test [5] is 12.2 µM (active).

In the case of `CC(C)(C)[C@H](O)[C@H](Cc1ccc(Cl)cc1)n1cncn1`, the Potency entry in test [1], in test [2], in test [8] and in test [3] was “inactive” throughout.

In the case of `CCCCCCC(C)(C)S`, the Potency entry in test [1], in test [3] and in test [5] was “inactive” each time.

With `CCCC[O][Al]([O]CCCC)[O]CCCC`, the Potency entry in test [1], in test [2], in test [8], in test [3] and in test [5] was “inactive” throughout.

For `C=C(C)C(=O)OCC[N+](C)(C)C`, the activation in test [6] was 0.258%. For the same compound, the outcome in test [7] was inactive. Moreover, the Potency result in test [2], in test [8], in test [3] and in test [5] was “inactive” in each case. For the same compound, in test [4], the activity change % (negative = inhibition) is 5.25%.

As for `CCOC(=O)C(C)Oc1ccc(Oc2cnc3cc(Cl)ccc3n2)cc1` (stereo not drawn), the Potency entry in test [1] and in test [8] was “inactive” in each case.

Take `NC(=O)Cc1cccc2ccccc12`: the Potency result in test [1], in test [2], in test [3] and in test [5] was “inactive” in each case.

Turning to `CCCCC(CC)COC(=O)/C=C\C(=O)OCC(CC)CCCC` (stereo not drawn), the outcome in test [7] was inactive. Moreover, the Potency result in test [2], in test [8] and in test [3] was “inactive” throughout. Moreover, the Potency in test [5] was 30.6 µM (active).

Regarding `CN(C)CCOCCN(C)C`, the Potency result in test [1], in test [2], in test [8], in test [3] and in test [5] was “inactive” each time. Further, the activity change % (negative = inhibition) in test [4] was -4.05%.

With `CS(C)=O`, the Potency result in test [1], in test [2] and in test [8] was “inactive” in each case. The activity change % (negative = inhibition) in test [4] is -25.7%.

Take `O=C(O)CN(CCCN(CC(=O)O)CC(=O)O)CC(=O)O`: the activation in test [6] was -11.6%. Also, the Potency result in test [1] and in test [3] was “inactive” each time.

Regarding `C1=C/CC/C=C/CC/C=C/CC/1`, the Potency entry in test [1] and in test [5] was “inactive” throughout. Further, in test [4], the activity change % (negative = inhibition) was 0.305%.

Turning to `C=CCOC(=O)CC(C)C`, the Potency entry in test [1], in test [2], in test [8] and in test [5] was “inactive” in each case.

Take `Oc1ccc(C(c2ccc(O)cc2)C(Cl)(Cl)Cl)cc1`: in test [1], the Potency entry is “inactive”. Further, the activity change % (negative = inhibition) in test [4] was -14.4%. In test [5], the Potency is 54.5 µM (active).

Turning to `CCOC(=O)[C@H](C)Oc1ccc(Oc2nc3ccc(Cl)cc3o2)cc1`, the Potency result in test [1], in test [2] and in test [8] was “inactive” throughout.

Take `CC(C)(C)c1ccc(C(=O)O)cc1`: the Potency result in test [1], in test [2] and in test [3] was “inactive” throughout. Besides, in test [4], the activity change % (negative = inhibition) was 0.292%.

As to `CC(C)C[C@H](NC(=O)OCC1c2ccccc2-c2ccccc21)C(=O)O`, the Potency result in test [1] was “inactive”. Besides, the activity change % (negative = inhibition) in test [4] is -4.45%.

In the case of `CO[Si](CCCOCC1CO1)(OC)OC` (stereo not drawn), the Potency result in test [1], in test [8], in test [3] and in test [5] was “inactive” each time. In addition, the activity change % (negative = inhibition) in test [4] was 7.57%.

As to `CCOCCOCCOC(C)=O`, the Potency entry in test [1], in test [8] and in test [5] was “inactive” throughout. Also, in test [4], the activity change % (negative = inhibition) is 14%.

As to `COC(=O)CCSCCC(=O)OC`, the Potency entry in test [1] and in test [2] was “inactive” in each case.

For the compound `O=C(O)c1cc2ccccc2cc1O`, the activation in test [6] was -7.51%. The compound was classed as inactive in test [7]. Besides, the Potency entry in test [8] and in test [3] was “inactive” throughout. The activity change % (negative = inhibition) in test [4] was -1.94%.

As for `CCCCCCC(O)CCCCCCCCCCC(=O)O` (stereo not drawn), the Potency result in test [1], in test [2] and in test [3] was “inactive” in each case. Besides, the activity change % (negative = inhibition) in test [4] was -5.14%.

Take `CCOC(=O)C(C)Oc1ccc(Oc2nc3ccc(Cl)cc3o2)cc1` (stereo not drawn): the Potency result in test [2], in test [8] and in test [3] was “inactive” in each case.

Take `CCCCCCCCCCCCN`: the Potency result in test [2], in test [3] and in test [5] was “inactive” throughout. Besides, the activity change % (negative = inhibition) in test [4] was -7.43%.

As to `CCCCCCCCCCCC[N+](C)(C)C`, the Potency result in test [2] and in test [8] was “inactive” throughout. Also, the Potency in test [5] was 19.3 µM (active).

As for `CCC(O)OCCCOC` (stereo not drawn), the Potency result in test [2], in test [3] and in test [5] was “inactive” throughout.

Source of the values: PubChem BioAssay (NCATS).
